# Reference: ChEMBL document CHEMBL1201862, “PubChem BioAssay data set” (2004)
# “And” between values parts separate entries of the source, which are not always exact repeats. Identical values can stand only once. Hit rate of the full screen: of about 400,000 compounds, about 2,100 (0.53%) were called active. Another 14% or so got no clear call; they are omitted. No rule for the calls is given here. The full list was thinned out, with actives kept by preference.
# Molecular target: Ataxin-2 (Homo sapiens) (UniProt Q99700)
# Sequence (Q99700 whole entry): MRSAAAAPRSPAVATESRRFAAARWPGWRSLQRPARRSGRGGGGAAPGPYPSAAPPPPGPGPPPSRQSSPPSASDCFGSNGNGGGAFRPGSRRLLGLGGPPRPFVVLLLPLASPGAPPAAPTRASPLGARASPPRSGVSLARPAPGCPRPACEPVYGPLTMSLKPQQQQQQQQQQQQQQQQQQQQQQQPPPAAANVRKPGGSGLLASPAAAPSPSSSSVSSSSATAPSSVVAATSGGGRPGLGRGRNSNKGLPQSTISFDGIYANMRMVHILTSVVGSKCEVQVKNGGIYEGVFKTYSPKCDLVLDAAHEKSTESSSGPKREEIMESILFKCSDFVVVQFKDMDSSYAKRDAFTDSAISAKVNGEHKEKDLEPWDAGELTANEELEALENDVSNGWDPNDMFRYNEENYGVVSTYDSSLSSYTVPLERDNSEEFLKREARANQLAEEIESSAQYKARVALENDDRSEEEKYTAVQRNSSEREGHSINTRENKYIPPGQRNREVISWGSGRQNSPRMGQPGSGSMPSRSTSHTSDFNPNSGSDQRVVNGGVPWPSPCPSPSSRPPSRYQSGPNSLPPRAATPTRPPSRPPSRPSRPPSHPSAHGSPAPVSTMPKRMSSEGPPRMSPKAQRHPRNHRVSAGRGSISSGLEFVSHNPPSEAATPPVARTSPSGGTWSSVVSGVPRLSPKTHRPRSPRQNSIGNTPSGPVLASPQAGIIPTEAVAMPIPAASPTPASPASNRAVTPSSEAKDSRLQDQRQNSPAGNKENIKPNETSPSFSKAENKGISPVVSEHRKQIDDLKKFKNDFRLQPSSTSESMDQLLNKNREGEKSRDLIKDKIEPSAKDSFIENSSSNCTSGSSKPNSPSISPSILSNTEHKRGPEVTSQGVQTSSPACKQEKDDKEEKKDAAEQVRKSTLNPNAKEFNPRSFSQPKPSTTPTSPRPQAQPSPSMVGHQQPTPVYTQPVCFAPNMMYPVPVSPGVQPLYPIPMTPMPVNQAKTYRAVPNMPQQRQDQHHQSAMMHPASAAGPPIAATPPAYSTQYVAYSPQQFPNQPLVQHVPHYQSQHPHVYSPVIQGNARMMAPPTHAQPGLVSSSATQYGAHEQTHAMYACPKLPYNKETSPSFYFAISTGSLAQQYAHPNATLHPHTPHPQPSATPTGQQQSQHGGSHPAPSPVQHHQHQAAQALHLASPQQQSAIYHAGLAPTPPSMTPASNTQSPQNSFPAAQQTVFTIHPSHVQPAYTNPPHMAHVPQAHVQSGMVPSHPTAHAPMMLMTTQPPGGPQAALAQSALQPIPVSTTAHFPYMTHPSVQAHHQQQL
# Assay: qHTS for Inhibitors of ATXN expression.
# Format: functional
row,Structure (SMILES),Potency
1,c1ccc(CN2CCN(Cc3nnc(-c4ccccc4)o3)CC2)cc1,inactive
2,CC1CCN(S(=O)(=O)c2ccc3nc(Nc4cccc(F)c4)ccc3c2)CC1,35.5 µM (active)
3,Cc1[nH]c2ccccc2c1C(=O)CSc1ccc(Cl)cc1,inactive
4,O=C1OCCN1C(=O)[C@H]1[C@H](c2ccc(Cl)cc2)C(c2cccc(Cl)c2)=NN1c1ccc(Br)cc1,inactive
5,O=C1c2ccccc2C(=O)c2[nH]c(O)nc21,25.1 µM (active)
6,CCN(CC)c1ccc(-c2nc3cnccn3c2NC2CCCC2)cc1,inactive
7,CN1CCN(c2ccc3sc(-n4ccc5ccccc54)nc3c2)CC1,39.8 µM (active)
8,Cc1cccc(NC(c2ccccc2C)c2ccc3ccc(C)nc3c2O)n1 (stereo not drawn),inactive
9,CCOc1ccc(CN(C)CC(=O)Nc2cccc3ccccc23)cc1OC,inactive
10,COC(=O)c1ccc(CO/N=C/c2ccc(OC)cc2)o1,inactive
11,CCn1cc(C2C3=C(O)CCCC3=NC(C)=C2C(=O)Nc2ccc(Br)cn2)c(C)n1 (stereo not drawn),inactive
12,CCOC(=O)C1CCN(S(=O)(=O)c2ccc3c4c(cccc24)C(=O)N3)CC1,inactive
13,O=S(=O)(c1ccc(N2CCC(c3ccc(Cl)cc3)=N2)cc1)N(CCO)CCO,inactive
14,CN1CCN(Cc2nc3ccccc3c(=O)n2Cc2nc(-c3ccc4ccccc4c3)cs2)CC1,39.8 µM (active) and 25.1 µM (active)
15,COc1cc([N+](=O)[O-])cc(/C=C2/SC(=S)N(Cc3ccccc3)C2=O)c1O,20 µM (active)
16,CC(C)=CCC/C(C)=C/CNC(=O)C[C@H]1C[C@H](C(=O)N(C(C)C)C(C)C)[C@@]2(C)c3[nH]c4cc(CCC(=O)N(C)C)ccc4c3CCN2C1=O,20 µM (active)
17,O=C(O)c1ccc(S(=O)(=O)N2CCC(NC(=O)C3CCCCC3)CC2)cc1,inactive
18,CCc1cc2c(COC(=O)c3cc(S(=O)(=O)N4CCOCC4)ccc3F)cc(=O)oc2cc1O,inactive
19,COc1ccc(Nc2ncc(F)c(N3CCOCC3)n2)cc1,inactive
20,CCOC(=O)N1CCN(C(=O)c2cccn3c(=O)c4cc(Br)ccc4nc23)CC1,inactive
21,CCN(CC)CCNC(=O)c1cc2cc(Br)ccc2s1,inactive
22,O=C(COc1ccccc1F)NCc1ccc(-n2cccc2)cc1,inactive
23,CCN(c1ccc(N/C=C2/C(=O)N(Cc3ccc(OC)cc3)C(=O)c3ccccc32)cc1)C(C)C,inactive
24,CC(=O)Nc1cc[n+](CC(=O)c2cccc([N+](=O)[O-])c2)cc1,inactive
25,COC(=O)c1c(-c2ccc(N(C)C)cc2)sc2ccc(OC)cc12,inactive
26,Cc1c(C2(O)CCCCC2)[nH]c2cc(C(F)(F)F)ccc12,35.5 µM (active)

row,Structure (SMILES),Potency
1,Cc1cc(S(=O)(=O)N2CCCC2)ccc1OCC(=O)Nc1ccc(C(N)=O)cc1,inactive
2,N=c1n(CCO)c2ccccc2n1CCOc1ccc(Cl)cc1Cl,25.1 µM (active)
3,CCOc1ccc(C2=CC(c3ccccc3)n3ncnc3N2)cc1 (stereo not drawn),inactive
4,COCCN(C(=O)CCl)C(C(=O)NC1CCCCC1)c1ccccc1C (stereo not drawn),25.1 µM (active)
5,CC(=O)c1ccc(-c2cnc3c(NC=O)cc(-c4ccccc4Oc4ccccc4)cn23)cc1,inactive
6,Cn1cc(CN2CCc3c([nH]c4ccccc34)C2C2CCCCC2)cn1 (stereo not drawn),inactive
7,Cc1c(C(=O)NCc2ccc3c(c2)cc(C)n3C)cccc1[N+](=O)[O-],inactive
8,COCCn1c(N)c(C(=O)NCc2cccs2)c2nc3ccccc3nc21,inactive
9,Oc1cc(CSc2ccc(Cl)cc2)nc(-c2ccccn2)n1,1.41 µM (active)
10,O=C(N/N=C/c1cccc2cccnc12)[C@H]1C[C@@H]1c1ccccc1,inactive
11,O=C(COC(=O)Cn1cnc2ccccc2c1=O)NCc1ccccc1Cl,inactive
12,CCC(C)N(CC(=O)Nc1cccc(C)c1C)C(=O)CCl (stereo not drawn),7.52 µM (active)
13,COc1ccc(CN2C(=O)/C(=C\NNC(=O)c3cccnc3)c3ccccc3C2=O)cc1,inactive
14,O=C(c1cn(-c2ccccc2)nc1-c1cccnc1)N1CCN(S(=O)(=O)c2ccccc2F)CC1,inactive
15,COc1ccc(C2c3c(ncn(CCCO)c3=N)Oc3ccc4ccccc4c32)cc1 (stereo not drawn),25.1 µM (active)
16,c1ccc(COc2ncnc3c2ncn3CCCNC2CCN(Cc3ccccc3)CC2)cc1,39.8 µM (active)
17,CCNc1nc(SCC(N)=O)nc2sc3c(c12)CCN(C)C3,inactive
18,Cc1ccc(S(=O)(=O)N2CCN(C(=O)CN3C(=O)c4ccc([N+](=O)[O-])cc4C3=O)CC2)cc1C,inactive
19,O=C(Cc1cccc2ccccc12)Nc1cc(C(=O)O)cc(C(=O)O)c1,inactive
20,CCC(=O)Nc1sc2c(c1C(N)=O)CCN(Cc1ccccc1)C2,inactive
21,Cc1cc(C)c(S(=O)(=O)NCc2ccc3c(c2)OCO3)c(C)c1,inactive
22,COc1ccc(CCNC(=O)CCS(=O)(=O)c2ccc3nc(C)sc3c2)cc1OC,inactive
23,Cc1ccccc1NC(=O)c1ccc2snnc2c1,inactive
24,CCCCn1c(=O)[nH]c2nc3cc(NC(C)=O)ccc3nc2c1=O,inactive
25,CCOc1ccc(C(=O)COC(=O)Cn2cnc3c2c(=O)n(C)c(=O)n3C)cc1,inactive
26,COc1cccc(N2[C@@H](CC(C)=O)c3ccc(/C=C/C(C)=O)cc3S2(=O)=O)c1,35.5 µM (active)

row,Structure (SMILES),Potency
1,CCC(=O)c1cc2c(C)cc(=O)oc2c(C)c1O,inactive
2,Cc1ccc(Nc2nc(-c3ccc(O)cc3O)cs2)nc1,44.7 µM (active)
3,N#Cc1c(O)nc2c(c1-c1cccnc1)COc1ccccc1-2,inactive
4,OCCCc1nc2n(n1)C(c1ccccc1)C=C(c1ccc(F)cc1)N2 (stereo not drawn),inactive
5,CCNC(=O)c1cc2c(=O)n3cccc(C)c3nc2n(Cc2ccc(C)cc2)c1=N,inactive
6,CCN1C(=O)CC(c2ccccc2)N(C2CCCC2)c2nc(Nc3ccc(C(=O)NC4CCN(C)CC4)cc3OC)ncc21 (stereo not drawn),25.1 µM (active)
7,C=CCn1c(SCC(=O)c2[nH]c(C)c(C(=O)OCC)c2C)nc2scc(-c3ccc(OC)c(OC)c3)c2c1=O,20 µM (active)
8,COC(=O)c1cc(S(=O)(=O)NCC2CCN(Cc3cc(C)ccc3C)CC2)cn1C,inactive
9,Cc1nn(Cc2ccccc2Cl)c(Cl)c1/C=C/C(=O)OCC(=O)NC1CCS(=O)(=O)C1 (stereo not drawn),inactive
10,C[C@H](NC(=O)c1[nH]cnc1C(=O)N[C@@H](Cc1ccccc1)C(=O)OC(C)(C)C)C(=O)OC(C)(C)C,39.8 µM (active)
11,O=C(Cc1ccc(Cl)cc1)N1CCc2ccccc2C1,inactive
12,Cn1c(-c2ccc(F)cc2)cnc1NCc1ccc(F)cc1F,inactive
13,COc1ccccc1NC(=O)c1sc2nc(-c3ccco3)ccc2c1N,inactive
14,Cc1c(-c2ccccc2)c(=O)oc2c(CN3CCN(C)CC3)c(O)ccc12,inactive
15,CCNC(=S)N1CCN(CCNC=C2C(=O)CC(C)(C)CC2=O)CC1,inactive
16,COc1cc2nc(N3CCN(c4cc(C)ccc4C)CC3)nc(N)c2cc1OC,39.8 µM (active)
17,COc1ccc(NC(=O)CSc2nnc3n2CCCCC3)cc1,inactive
18,O=C(O)c1cc2cc(Cl)cc(Cl)c2oc1=O,inactive
19,O=C(Nc1ccccc1C(=O)Nc1ccccc1C(=O)O)c1ccccc1,inactive
20,Cc1nn(-c2ccccc2)c(C)c1C(=O)OCC(=O)Nc1ccccc1Cl,inactive
21,Cc1nnc(SCc2cccc3ccccc23)s1,inactive
22,O=C(c1ccccc1)C1Oc2ccccc2C2CC(c3cccs3)=NN12 (stereo not drawn),inactive
23,CC(=O)c1ccc(NC(=O)COC(=O)C2CC3C=CC2C3)cc1 (stereo not drawn),inactive
24,CCOc1ccc(NC(=O)CC(NC(C)=O)c2ccccc2)cc1S(=O)(=O)N1CCCC1 (stereo not drawn),inactive
25,Cc1ccc(Sc2nc3ccc(C)cn3c(=O)c2/C=N/O)cc1,inactive
26,Cc1ccc(Nc2nc(NCC3CC3)nc3ccsc23)c(C)c1,20 µM (active)

row,Structure (SMILES),Potency
1,O=C(O)c1ccc(NS(=O)(=O)c2ccc(N3CCCC3)c([N+](=O)[O-])c2)cc1,inactive
2,COc1ccc(CNC(=O)COC(=O)c2ccc(OCC3CCCO3)cc2)cc1 (stereo not drawn),inactive
3,N=C1C=CC(=C(c2ccc(N)cc2)c2ccc(N)cc2)C=C1,28.2 µM (active)
4,COc1ccc(C(=O)/C=C/C(=O)N(CC(=O)NC2CCCCC2)Cc2ccccc2OC)c(O)c1,26.7 µM (active)
5,FC(F)(F)c1cc(-c2cccs2)nc2ncnn12,inactive
6,N=C(N)N/N=C(\c1ccc(F)cc1)c1ccc(C(F)(F)F)cc1,5.97 µM (active)
7,Cc1ccc(CSc2nc(-c3ccccc3C)nc3c2Cc2c(CO)cnc(C)c2O3)cc1,28.2 µM (active)
8,Cc1ccccc1OCC(=O)OCC(=O)c1ccc[nH]1,inactive
9,CN(C)CCNC(=O)c1cccc(-c2cnc3c(NC=O)cc(-c4cc(F)c(F)c(F)c4)cn23)c1,25.1 µM (active)
10,CC(=O)[C@]1(O)Cc2c(O)c3c(c(O)c2[C@@H](O[C@H]2C[C@H](N)[C@H](O)[C@H](C)O2)C1)C(=O)c1ccccc1C3=O,35.5 µM (active) and 20 µM (active)
11,CCn1c2ccccc2c2cc(CNCc3ccc(OC)cc3OC)ccc21,42.3 µM (active)
12,COc1ccc(C(=O)CC2(O)C(=O)N(Cc3cccc(C(F)(F)F)c3)c3ccccc32)cc1 (stereo not drawn),39.8 µM (active)
13,Cc1nc2c(sc(=S)n2Cc2ccco2)c(=O)n1CC(=O)Nc1ccc(F)cc1,39.8 µM (active)
14,COc1ccc(-c2cc(-c3nnc(COC(=O)c4ccncc4)o3)c3ccccc3n2)cc1OC,inactive
15,CCOC(=O)c1ccc(-c2ccc(/C=N/NC(=O)c3cncc(Br)c3)o2)cc1,inactive
16,Cn1c(=O)c(=O)n(C)c2cc(S(=O)(=O)CCC(=O)NCc3ccccc3)ccc21,inactive
17,CN(C)CCCN(C(=O)c1ccc2c(c1)CCCC2)c1nc2ccc(Cl)cc2s1,31.6 µM (active)
18,CC1(c2ccccc2)NC(=O)N(CC(=O)NCc2cccc(Cl)c2)C1=O (stereo not drawn),inactive
19,CCc1cc2c(CN3CCN(C)CC3)cc(=O)oc2cc1O,inactive
20,Cc1cccc(N2C(=O)/C(=C\Nc3cc(O)ccc3C)c3ccccc3C2=O)n1,inactive
21,CC(C)(C)NC(=O)Cn1c(SCC(=O)NC2CC2)nc2ccccc21,inactive
22,CCOC(=O)c1c(NC(=O)c2ccc(S(=O)(=O)N(CC(C)C)CC(C)C)cc2)sc2c1CCN(CC)C2,inactive
23,Nc1c(C(=O)CSc2nnc(Nc3ccc(F)cc3)s2)c(=O)[nH]c(=O)n1C1CC1,inactive
24,CCCc1nnc(SCC(=O)Nc2cccc(Cl)c2Cl)o1,inactive
25,CC(C)c1ccc(NC2=NN=C(c3cccs3)CS2)cc1,inactive
